Here are results for four compounds from ChEMBL document CHEMBL3433997, “St. Jude Leishmania screening dataset” (2016).

Holding throughout (type): functional
Test [1] addresses Solute carrier family 2, facilitated glucose transporter member 1 (Homo sapiens) (UniProt P11166). In words: ST_JUDE_LEISH: Cytotoxicity at 2uM final concentration against transgenic Leishmania Mexicana promastigotes LmGLUT1 that are glucose transport deficient and complemented with the human glucose transporter GLUT1. Activity is measured by DNA content using SYBR green in vitro.

Test [2] deals with Hexose transporter 1 (Plasmodium falciparum) (UniProt O97467). In words: ST_JUDE_LEISH: Cytotoxicity at 2uM final concentration against transgenic Leishmania Mexicana promastigotes LmPfHT that are glucose transport deficient and complemented with the Plasmodium falciparum hexose transporter. Activity is measured by DNA content using SYBR green in vitro.
In test [3] the target is Glucose transporter (Leishmania mexicana) (UniProt O61059). In words: ST_JUDE_LEISH: Cytotoxicity at 2uM final concentration against transgenic Leishmania Mexicana promastigotes LmGT2 that are glucose transport deficient and complemented with the L. Mexicana glucose transporter 2. Activity is measured by DNA content using SYBR green in vitro.

Solute carrier family 2, facilitated glucose transporter member 1 (Homo sapiens), sequence (P11166 whole entry): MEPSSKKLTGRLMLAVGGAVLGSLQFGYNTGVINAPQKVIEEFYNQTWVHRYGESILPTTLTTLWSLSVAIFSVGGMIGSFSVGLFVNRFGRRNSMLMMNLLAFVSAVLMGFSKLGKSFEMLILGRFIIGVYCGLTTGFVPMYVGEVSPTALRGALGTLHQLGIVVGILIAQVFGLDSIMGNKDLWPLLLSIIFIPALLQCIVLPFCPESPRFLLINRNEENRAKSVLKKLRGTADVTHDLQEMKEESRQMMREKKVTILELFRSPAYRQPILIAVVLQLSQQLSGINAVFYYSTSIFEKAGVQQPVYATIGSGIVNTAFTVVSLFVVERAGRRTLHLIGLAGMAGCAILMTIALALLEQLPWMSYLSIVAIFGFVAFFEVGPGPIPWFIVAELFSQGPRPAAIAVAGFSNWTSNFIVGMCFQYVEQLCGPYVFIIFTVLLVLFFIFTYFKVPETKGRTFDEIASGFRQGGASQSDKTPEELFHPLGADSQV

With `CCc1cccc2sc(N3CCN(C(=O)c4ccc([N+](=O)[O-])o4)CC3)nc12`, the inhibition (usually the change of the read-out against control, counted positive when it falls) came out at 71.2% in test [1], 69.1% in test [2] and 36.8% in test [3].
As for `CCc1c[nH]c2c(N3CCCS3(=O)=O)cc(C(=O)N[C@@H](Cc3ccccc3)[C@H](O)CNC(C)(C)CCCC(C)C)cc12`, the inhibition in test [1] was found to be 1.92%; in test [2], 2.29%; in test [3] it was 0.89%.
Take `Cc1cc(N[C@@H](CC(C)C)C(=O)NCCc2ccccc2)nc(NCCc2ccc(F)cc2)n1`: the figures for the inhibition in test [1], in test [2] and in test [3] were -0.03%, 0.66% and -1.31%, respectively.
Consider `Oc1ccccc1CCNC1CCc2ccccc2C1` (configuration not stated), for which the inhibition in test [1] is 4.4%; in test [2], 5.27%; in test [3], 6.05%.
